From ChEMBL document CHEMBL3988442, “University of Dundee, Small-Polar-MMV Screening Library” (2021)

Key:
[1] = target: T1, Aspartate--tRNA(Asp/Asn) ligase (Mycobacterium tuberculosis (strain ATCC 25618 / H37Rv)) (UniProt P9WFW3); experiment: Assay for Asp RNA synthetase-1 from Mycobacterium tuberculosis; type: functional; parameters: scale not given: direction of the effect not stated beside the values; conditions: 30 µM; note: in the data most compounds retested in dose-response had high values
T1 sequence (whole entry): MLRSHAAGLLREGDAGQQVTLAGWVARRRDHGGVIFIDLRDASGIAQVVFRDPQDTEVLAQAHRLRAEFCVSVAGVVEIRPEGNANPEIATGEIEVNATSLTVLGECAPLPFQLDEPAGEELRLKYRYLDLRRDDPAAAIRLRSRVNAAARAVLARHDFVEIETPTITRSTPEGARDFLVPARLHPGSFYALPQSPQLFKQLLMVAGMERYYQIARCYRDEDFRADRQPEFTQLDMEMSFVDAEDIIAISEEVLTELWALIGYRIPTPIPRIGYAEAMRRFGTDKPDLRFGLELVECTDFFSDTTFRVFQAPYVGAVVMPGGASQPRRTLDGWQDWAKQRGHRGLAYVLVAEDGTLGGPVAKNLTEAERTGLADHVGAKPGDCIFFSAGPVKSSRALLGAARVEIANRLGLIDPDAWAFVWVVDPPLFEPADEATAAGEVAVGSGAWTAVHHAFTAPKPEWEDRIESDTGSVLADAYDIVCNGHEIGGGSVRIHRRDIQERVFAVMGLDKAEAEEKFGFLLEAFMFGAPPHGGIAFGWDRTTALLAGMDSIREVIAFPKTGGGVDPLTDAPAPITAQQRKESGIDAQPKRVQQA

[2] = target: Shiga toxin 2 (Escherichia coli O157:H7) (UniProt P09385+P09386); experiment: E. coli 0.157:H7 Shiga Toxin SOP - stx2 screening assay; type: functional; parameters: scale not given: direction of the effect not stated beside the values; conditions: 30 µM

Row | Structure (SMILES) | Percent Effect [1] | Percent Effect [2]
1 | Cc1ccc2cc(C(=O)NCCn3nc4ccccn4c3=O)[nH]c2c1 | -5.08% | -70.8%
2 | O=S1(=O)COCCN1Cc1ccc(Cl)c(F)c1 | 2.49% | -5.38%
3 | COc1c(CNC(c2ccc(F)cc2)C(C)(C)C)c(C)nn1C (stereo not drawn) | -1.59% | 40.7%
4 | COc1ccccc1OCC(=O)NS(=O)(=O)c1ccc(Br)s1 | 2.43% | -0.0881%
5 | CS(=O)(=O)N1CCOCC2(CCN(C(=O)c3cccnc3)CC2)C1 | -2.76% | -13.1%
6 | OC(CNCCn1cccn1)c1ccc(F)c(F)c1 (stereo not drawn) | -2.25% | -25.7%
7 | CCOc1ncccc1NC(=O)NCC(O)c1ccccc1OC (stereo not drawn) | -0.742% | -2.67%
8 | CN(Cc1ccco1)C[C@H]1OC[C@@H]2CCN(Cc3cccnc3)C[C@@H]21 | 3.55% | -24.2%
9 | CCS(=O)(=O)N(C)CC(=O)Nc1ccc(Br)cn1 | -2.34% | -12.9%
10 | COc1ccc(CN2C[C@@H](N(C)Cc3ccco3)[C@H]3OCCC[C@H]32)cc1 | 0.632% | 4.78%
11 | Cc1occc1C(=O)N1CCC2(CC1)CC(c1cccnc1)C(=O)N2C (stereo not drawn) | -1.22% | -20.1%
12 | Cc1ccc(CNC(=O)N2CCN(Cc3ccsc3)CC2)n1C | 0.896% | -31.3%
13 | OC1CCN(Cc2cc3c(cc2Br)OCCO3)CC1 | 2.56% | -8.4%
14 | CN(C)C(=O)CN1C(=O)CCC12CCN(Cc1ccc(F)cc1)CC2 | 1.43% | -5.2%
15 | CN1CCN(Cc2cscn2)CC(C(=O)N(C)C)C1 (stereo not drawn) | -6.57% | -14.6%
16 | CCOc1ccc(Cl)c(C(=O)N2CCN(c3cnccn3)CC2)n1 | -1.79% | -46.8%
17 | O=C(NCC1CC1)[C@H]1C[C@H]2OCC[C@H]2N(CCc2ccccc2)C1 | 3.44% | 2.56%
18 | O=C(N1CCOCC1)[C@@]12CCO[C@@H]1CCN(CCN1CCCCC1)C2 | 3.6% | -37.5%
19 | Cc1ncsc1C(=O)NC1CCN(Cc2ccc(C#N)cc2)CC1 | 1.55% | -28.6%
20 | Cc1cc(CN2CCN(C(=O)Nc3cccnc3)CC2)on1 | -2.97% | 26.4%
21 | CC(C)(C)C(=O)NS(=O)(=O)c1ccc(C#N)cc1C(F)(F)F | 0.681% | 21.9%
22 | CC(C)c1noc(CCC(=O)NC(C)c2nnc3n2CCCCC3)n1 (stereo not drawn) | 0.353% | -13.7%
23 | CC(C(=O)N1CCCN(Cc2ccc(C#N)cc2)CC1)n1ccnc1 (stereo not drawn) | -0.834% | 29.9%
24 | COc1ccc(CN2CCC3(CC(=O)N(c4cncnc4)C3)C2)cc1 (stereo not drawn) | 0.382% | -11.8%
25 | CCS(=O)(=O)c1ccccc1N1CCC(NC(=O)NC2CCCC2)CC1 | -3% | 7.11%

Row | Structure (SMILES) | Percent Effect [1] | Percent Effect [2]
26 | Cc1cnccc1N1CCCN(C(=O)CCCc2cn[nH]c2)CC1 | -0.632% | -13.3%
27 | CS(=O)(=O)c1ccc(NC(=O)N2CCc3sccc3C2)cn1 | 5.08% | -38%
28 | COc1cc(CNCCc2nc(C)cs2)cc2c1OCCO2 | -4.99% | 14.4%
29 | Cc1nnc(NCc2cccnc2N(C)C)c(C#N)c1C | 0.728% | 0.124%
30 | Cc1nc(CNC(=O)Cn2nc(-c3ccc(F)cc3)oc2=O)cs1 | -0.967% | 17.9%
31 | CNC(=O)COc1ccccc1CNC1CCc2ncnn2C1 (stereo not drawn) | -0.833% | -29.9%
32 | Cc1nc(C2CCN(C(=O)c3cccnc3)CC2)c2sccn12 | 2.04% | -14.1%
33 | O=C(C1CCC1)N1CCN(c2snc3ccccc23)CC1 | 2.29% | 10.4%
34 | CNC(=O)N1CCc2cc(C(=O)N(C)C)c(NCC3CC3)nc2CC1 | 1.99% | -3.46%
35 | Cc1cnn(CC2CCCN2Cc2nnsc2Cl)c1 (stereo not drawn) | -2.88% | 9.02%
36 | O=C(NCc1ccco1)[C@H]1C[C@H]2OCC[C@H]2N(C(=O)c2ccncc2)C1 | 4.89% | 8.77%
37 | O=C(Nc1cccnc1)[C@H]1C[C@H]2OCC[C@H]2N(C(=O)c2ccsc2)C1 | 4.71% | -27.5%
38 | CCn1cc(CN(C)S(=O)(=O)c2cnn(CC)c2C)c(C)n1 | -3.81% | 3.32%
39 | CN1CCC(Oc2ccc(NC(=O)c3ccccc3Br)cc2)CC1 | -0.921% | -69.6%
40 | COc1ccc(C(C)=O)c(OCC(=O)NC(C)c2ccc(F)cc2)c1 (stereo not drawn) | -4.39% | -1.68%
41 | Cc1cc(NC(=O)CCc2ccsc2)n(C)n1 | 1.87% | -17.7%
42 | Cc1cc(C)n(CC2CCCN2C(=O)CCc2cscn2)n1 (stereo not drawn) | -0.678% | 17%
43 | c1coc(-c2noc(CN3CC(n4cccn4)C3)n2)c1 | -3.52% | 24.7%
44 | COc1cccc(CN(C)C(=O)CN2CC(n3nc(C)cc3C)C2)c1 | 1.62% | -22.3%
45 | COc1cc(CNC(=O)NCc2c(C)cc(C)[nH]c2=O)ccc1C | -3.59% | -4.18%
46 | CCc1nccn1-c1cncc(C2CCCN2Cc2ccc(F)cc2)n1 (stereo not drawn) | 1.57% | -28.9%
47 | CSc1ccc(NC(=O)Nc2ccc3c(c2)N(S(C)(=O)=O)CC3)cc1 | -2.32% | -21.8%
48 | CC(CNC(=O)Nc1cn[nH]c1)N1CCOCC1 (stereo not drawn) | 1.82% | 26.9%
49 | CCn1cc(N)c(C(=O)NCc2cnn(C)c2)n1 | -1.99% | -25.8%
50 | CC(CN1CCC2(CC1)c1nc[nH]c1CCN2S(C)(=O)=O)C(F)(F)F (stereo not drawn) | 2.76% | 4.49%

Row | Structure (SMILES) | Percent Effect [1] | Percent Effect [2]
51 | Cc1nc(C2CCN(C(=O)c3ccc(=O)n(C)c3)CC2)c2sccn12 | 3.56% | -17.4%
52 | CC(NC(=O)NCCCN(C)S(C)(=O)=O)c1ccncc1 (stereo not drawn) | -2.98% | -9.54%
53 | CN(CCNC(=O)c1scnc1Cl)c1ccccc1 | 2.87% | -17.4%
54 | CC1=N[C@@]2(CC[C@@H]3CN(CC(=O)N(C)C)C[C@@H]32)C(=O)N1CC(C)C | -0.203% | -75.1%
55 | O=C(Nc1cc(F)ccc1OCC1CCCO1)c1ccc(O)nc1 (stereo not drawn) | 5.1% | 33.8%
56 | CCc1nc(CN(Cc2cccs2)CC2CCCO2)no1 (stereo not drawn) | 2.75% | 15%
57 | Cc1cc(NC(=O)CN2CCN(c3nccs3)C(C)C2)n(C)n1 (stereo not drawn) | 7.92% | 7.19%
58 | NC(=O)C1CCN(c2nc3nccc(-c4ccccc4)c3c(=O)[nH]2)CC1 | -4.72% | -30.6%
59 | COc1c(C2CCCN2Cc2cc(C)no2)c(C)nn1C (stereo not drawn) | 3.61% | 18.1%
60 | CCC(O)CN1CCN(C(=O)c2cccn2Cc2ccccc2)CC1 (stereo not drawn) | -0.0571% | 16.8%
61 | CC(C)N1CCO[C@H]2CN(C(=O)c3ccoc3)C[C@H]21 | 8.86% | -1.73%
62 | COc1ccc(CNCc2ccnc(N3CCOCC3)c2)c(OC)c1 | 1.38% | 17.1%
63 | Cc1nn(C)c(N(C)C)c1CNCC(O)COc1ccc(F)cc1 (stereo not drawn) | -7.16% | 8.48%
64 | CC(C)C(=O)N1CCC(c2nc(O)cc(-c3ccncc3)n2)CC1 | -2.46% | 3.51%
65 | CCO[C@@H]1CC[C@H]2[C@H]1OCCN2C(=O)C1CCOCC1 | -5.84% | 8.02%
66 | COc1ccc(CNCc2c(C)nn(C)c2N2CCOCC2)cc1 | -0.115% | 14.4%
67 | CC(C)[C@H](NC(=O)NC1CCS(=O)(=O)C1)C(=O)NCc1ccccc1Cl (stereo partly drawn) | 0.145% | -30%
68 | O=C(NCCN1CCNCC1)c1nc2ccccc2c(=O)[nH]1 | 2.9% | -55.8%
69 | CSCC(CCO)NC(=O)Nc1cc(C)ccc1C (stereo not drawn) | 6.04% | -16.3%
70 | CCc1nc(C2CCCN2CCc2ccccn2)no1 (stereo not drawn) | -4.14% | -69%
71 | CC(C)NC(=O)[C@@H](NC(=O)N1CCN(c2ccc(Cl)cc2)CC1)C(C)C | -2.11% | -49%
72 | COCC1CN(Cc2ccc(C)o2)Cc2ncn(CC3CC3)c21 (stereo not drawn) | -3.92% | -13.7%
73 | Cc1cnn(CC2CCCCN2CC(=O)Nc2c(C)n[nH]c2C)c1 (stereo not drawn) | -1.88% | -12.9%
74 | CCCn1ccc(C(=O)N2CCC(C)CC2)n1 | 3.36% | -27.6%
